# From the supplement of paper PMC8728848
# The full list was thinned out, with the strongest signals kept by preference.
# B1: Gal 4 (Canis lupus) (protein)
# chain: MAYVPAPGYQPTYNPTLPYNKPIPGGLSVGMSVYIQGITSEHMRRFCVNFVAGAHPGSDIAFHFNPRFDGWDKVVFNSHLGGKWGSEEKKRSMPFRKGTHFELVFMVLAEHYKVVVNGNPFYEFGHRLPLQLVTHLQVEGDVELQSINFIGGTQPLGQGPGHTQQQPSSLPTMEGPPVFNPPVPFRKRLQGGLTVRRTVIIKGFVPFTSKSFVINFMVESSGDLALHINPRLTEGLVVRNSCLNGSWGSEDRKLSYNPFIPGQFFDLSIRCGMDRFKVYANGQHLFDFSHRLLALQNVDMLEINGDVTLSYIQV
# Columns and labels:
# Assay in all cases: glycan array binding signal (z-score within array); higher = stronger binding
# Details in all cases: glycan notation: IUPAC condensed, linker removed
# Fuc(a1-2)Gal(b1-4)Glc6S = biological target: Fuc(a1-2)Gal(b1-4)Glc6S
# Outline: (§1)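 From the Consortium for Functional Glycomics database, 3228 arrays were curated, keeping only those whose protein sequence was available. Binding is given as a within-array Z-score averaged across arrays sharing a protein sequence and across linkers. Negative Z-scores can be read as non-binding.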
# [1] = biological target: Fuc(a1-2)[Gal(a1-3)]Gal(b1-4)Glc
# Outline: as §1
# [2] = biological target: Fuc(a1-2)[Gal(a1-3)]Gal(b1-4)GlcNAc(b1-2)Man(a1-3)[Fuc(a1-2)[Gal(a1-3)]Gal(b1-4)GlcNAc(b1-2)Man(a1-6)]Man(b1-4)GlcNAc(b1-4)GlcNAc
# Outline: as §1
# [3] = biological target: Fuc(a1-2)[GalNAc(a1-3)]Gal
# Outline: as §1
# [4] = biological target: Fuc(a1-2)[GalNAc(a1-3)]Gal(b1-4)Glc
# Outline: as §1
# [5] = biological target: Fuc(a1-2)[GalNAc(a1-3)]Gal(b1-4)GlcNAc(b1-2)Man(a1-3)[Fuc(a1-2)[GalNAc(a1-3)]Gal(b1-4)GlcNAc(b1-2)Man(a1-6)]Man(b1-4)GlcNAc(b1-4)GlcNAc
# Outline: as §1
# [6] = biological target: Fuc(a1-2)[GalNAc(a1-3)]Gal(b1-4)GlcNAc(b1-3)Gal(b1-4)GlcNAc
# Outline: as §1
# [7] = biological target: Fuc(a1-2)[GalNAc(a1-3)]Gal(b1-4)GlcNAc(b1-3)Gal(b1-4)GlcNAc(b1-3)Gal(b1-4)GlcNAc
# Outline: as §1
# [8] = biological target: Fuc(a1-3)[Gal(b1-4)]GlcNAc
# Outline: as §1
# [9] = biological target: Fuc(a1-3)[GalNAc(b1-4)]GlcNAc
# Outline: as §1
# [10] = biological target: Gal(b1-3)GalNAc(a1-3)[Fuc(a1-2)]Gal(b1-4)Glc
# Outline: as §1
# [11] = biological target: Gal(b1-3)GalNAc(a1-3)[Fuc(a1-2)]Gal(b1-4)GlcNAc
# Outline: as §1
# [12] = biological target: Gal(b1-3)GlcNAc(a1-6)Gal(b1-4)GlcNAc
# Outline: as §1
# [13] = biological target: Gal(b1-3)GlcNAc(b1-3)Gal(b1-4)GlcNAc(b1-6)[Gal(b1-3)GlcNAc(b1-3)]Gal(b1-4)Glc
# Outline: as §1
# [14] = biological target: Gal(b1-4)GalNAc(a1-3)[Fuc(a1-2)]Gal(b1-4)GlcNAc
# Outline: as §1
# [15] = biological target: Gal(b1-4)GlcNAc(b1-2)Man(a1-3)[GlcNAc(b1-2)Man(a1-6)]Man(b1-4)GlcNAc(b1-4)GlcNAc
# Outline: as §1
# [16] = biological target: Gal(b1-4)GlcNAc(b1-2)Man(a1-6)Man(b1-4)GlcNAc(b1-4)GlcNAc
# Outline: as §1
# Gal4S(b1-4)GlcNAc = biological target: Gal4S(b1-4)GlcNAc
# Outline: as §1
# Gal6S(b1-3)GlcNAc = biological target: Gal6S(b1-3)GlcNAc
# Outline: as §1
# GlcA(b1-3)GlcNAc = biological target: GlcA(b1-3)GlcNAc
# Outline: as §1
# [17] = biological target: GlcNAc(a1-4)Gal(b1-4)GlcNAc(b1-3)Gal(b1-4)Glc
# Outline: as §1
# [18] = biological target: GlcNAc(b1-2)Man(a1-3)[GlcNAc(b1-4)][GlcNAc(b1-2)Man(a1-6)]Man(b1-4)GlcNAc(b1-4)GlcNAc
# Outline: as §1
# [19] = biological target: GlcNAc(b1-2)[GlcNAc(b1-6)]Man(a1-6)[GlcNAc(b1-2)Man(a1-3)]Man(b1-4)GlcNAc(b1-4)GlcNAc
# Outline: as §1
# [20] = biological target: GlcNAc(b1-2)[GlcNAc(b1-6)]Man(a1-6)[GlcNAc(b1-2)Man(a1-3)][GlcNAc(b1-4)]Man(b1-4)GlcNAc(b1-4)GlcNAc
# Outline: as §1
# [21] = biological target: GlcNAc(b1-4)[GlcNAc(b1-6)]GalNAc
# Outline: as §1
# Man(a1-2)Man(a1-3)Man = biological target: Man(a1-2)Man(a1-3)Man
# Outline: as §1
# Man(a1-6)Man = biological target: Man(a1-6)Man
# Outline: as §1
# Neu5Ac(a2-3)Gal = biological target: Neu5Ac(a2-3)Gal
# Outline: as §1
# [22] = biological target: Neu5Ac(a2-3)Gal(b1-3)GalNAc
# Outline: as §1
# [23] = biological target: Neu5Ac(a2-3)Gal(b1-3)[Neu5Ac(a2-3)Gal(b1-4)]GlcNAc
# Outline: as §1
binder,measurement,setting,value
B1,glycan array binding signal (z-score),Fuc(a1-2)Gal(b1-4)Glc6S,0.071
same,glycan array binding signal (z-score),[1],8.77
same,glycan array binding signal (z-score),[2],2.77
same,glycan array binding signal (z-score),[3],-0.155
same,glycan array binding signal (z-score),[4],5.95
same,glycan array binding signal (z-score),[5],3.76
same,glycan array binding signal (z-score),[6],7.32
same,glycan array binding signal (z-score),[7],0.359
same,glycan array binding signal (z-score),[8],-0.151
same,glycan array binding signal (z-score),[9],-0.147
same,glycan array binding signal (z-score),[10],11.1
same,glycan array binding signal (z-score),[11],2.63
same,glycan array binding signal (z-score),[12],-0.137
same,glycan array binding signal (z-score),[13],-0.146
same,glycan array binding signal (z-score),[14],3.3
same,glycan array binding signal (z-score),[15],-0.154
same,glycan array binding signal (z-score),[16],-0.156
same,glycan array binding signal (z-score),Gal4S(b1-4)GlcNAc,-0.144
same,glycan array binding signal (z-score),Gal6S(b1-3)GlcNAc,-0.135
same,glycan array binding signal (z-score),GlcA(b1-3)GlcNAc,0.144
same,glycan array binding signal (z-score),[17],-0.147
same,glycan array binding signal (z-score),[18],-0.148
same,glycan array binding signal (z-score),[19],-0.148
same,glycan array binding signal (z-score),[20],-0.148
same,glycan array binding signal (z-score),[21],-0.147
same,glycan array binding signal (z-score),Man(a1-2)Man(a1-3)Man,-0.142
same,glycan array binding signal (z-score),Man(a1-6)Man,-0.148
same,glycan array binding signal (z-score),Neu5Ac(a2-3)Gal,-0.152
same,glycan array binding signal (z-score),[22],-0.145
same,glycan array binding signal (z-score),[23],-0.156
